# Screens deposited in PubChem BioAssay by National Center for Advancing Translational Sciences (NCATS).
# In the library only some 2.7% were active in any assay of this set; here they are far more common.
# HepG2 tox: qHTS for Inhibitors of TGF-b: Cytotox Counterscreen; HepG2 CAGA-GFP viability, ATP luminescence, 18 h; Potency, µM (top dose mostly 46.1 µM), without a hit: top-dose activity change, negative = cytotoxicity, most hits filed as cytotoxic; actives 0.76% (n = 410,000); AID 588856, 2011
#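 HepG2 CAGA-GFP cells (1000/well, DMEM with 1% FBS) received compound, then TGF-beta at 500 pg/mL final, and were incubated 18 hours at 37 degrees C. Viability was read by CellTiter-Glo luminescence. Media-only wells were set as complete cell-killing and DMSO as no toxicity.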
# ATXN2 expr inh: Primary qHTS for Inhibitors of ATXN expression; HEK-293 ATXN2-luciferase reporter, luminescence, 24 h; Potency, µM (top dose mostly 57 µM), inactives show top-dose activity change, negative = inhibition, usual class: inhibitors; actives 0.72% (n = 360,000); AID 1745845, 2022; further: on the % scale 0 is the no-effect control and ±100 the full control effect; nearly all actives have a fitted effect of over 55% in size
#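 ATXN2-luciferase reporter cells (luciferase flanked by upstream and downstream ATXN2 gene portions) were treated 24 h at 37 °C with compounds at up to 57 uM. SteadyGlo luminescence gave expression; GF-AFC fluorescence gave viability.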
# TGFb inhibitor: qHTS for Inhibitors of TGF-b. HepG2 CAGA-GFP TGF-b/SMAD3 reporter, GFP fluorescence, 18 h; TGF-beta stimulated, 500 pg/mL final. Potency, µM (highest dose often 46.1 µM), for inactives: at the highest dose activity, negative = inhibition, usual class: inhibitors. actives 1.2% (n = 410,000); further: on the % scale 0 is the no-effect control and ±100 the full control effect; nearly all actives have a fitted effect of over 65% in size
#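 HEPG2 CAGA-GFP, 1000 cells/well; 2 h settle, 37 C; cpd via pin tool; TGF-b 500 pg/mL final; 18 h, 37 C; GFP imaging ex488/em500-530; %Activity normalised to -TGF-b and +DMSO controls; CRC fit, curve class.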
# 12-LOX inh: Primary qHTS assay for inhibitors of human arachidonate 12S-lipoxygenase (ALOX12): Round 2 | purified 12hLO, xylenol orange hydroperoxide absorbance | Potency, µM (series often up to 108 µM), for inactives: top-dose activity change, negative = inhibition, hits mostly inhibitors | actives 1.1% (n = 580,000) | AID 1671190, 2021; further: on the % scale 0 is the no-effect control and ±100 the full control effect
# Target sequence (P18054 whole entry, looked up): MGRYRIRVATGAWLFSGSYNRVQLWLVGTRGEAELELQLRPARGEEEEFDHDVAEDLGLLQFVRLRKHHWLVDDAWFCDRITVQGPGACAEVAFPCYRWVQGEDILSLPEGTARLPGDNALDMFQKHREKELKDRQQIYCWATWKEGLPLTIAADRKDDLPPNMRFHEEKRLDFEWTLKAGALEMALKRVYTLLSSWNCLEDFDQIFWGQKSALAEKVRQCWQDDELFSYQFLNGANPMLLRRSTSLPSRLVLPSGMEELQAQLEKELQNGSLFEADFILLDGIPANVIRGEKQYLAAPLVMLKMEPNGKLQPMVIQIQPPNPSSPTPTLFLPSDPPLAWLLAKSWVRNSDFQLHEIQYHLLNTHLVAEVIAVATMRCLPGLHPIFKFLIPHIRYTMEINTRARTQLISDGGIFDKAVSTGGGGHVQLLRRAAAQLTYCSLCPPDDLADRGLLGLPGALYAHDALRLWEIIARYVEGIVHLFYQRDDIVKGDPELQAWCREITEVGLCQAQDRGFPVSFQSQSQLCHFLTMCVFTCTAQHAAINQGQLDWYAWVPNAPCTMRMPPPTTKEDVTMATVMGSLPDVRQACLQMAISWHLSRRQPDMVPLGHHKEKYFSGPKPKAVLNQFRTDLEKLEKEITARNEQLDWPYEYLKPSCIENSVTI
#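 Purified human 12hLO at 150 nM in 25 mM Hepes, 0.01% Triton X-100, pH 7.0, preincubated 15 min at room temperature with compound. Reaction started with 40 uM arachidonic acid, 30 min at room temperature. Hydroperoxide measured by Fe-xylenol orange, 573/405 nm absorbance ratio.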
# ATXN viability: Viability Counterscreen for Primary qHTS for Inhibitors of ATXN expression; S2 cells (HEK-293 line with an ATXN2-luciferase reporter) viability, CellTiter-Fluor protease fluorescence, 24 h; Potency, µM (series often up to 56.7 µM), actives largely listed as cytotoxic; actives 0.49% (n = 400,000); AID 651635, 2014; further: nearly all actives have a fitted effect of over 40% in size
# Active calls of the source: *; i = inactive; ? = inconclusive; / = not tested or not shown; [ ] = another dose, or the depositor's remark. The call rests on the fitted dose curve; in most records, active means well fitted curve in the direction sought with a large enough effect; inconclusive means small, poorly fitted or top-dose-only effect, or another doubt; inactive means no such curve, though single readings can be large; an effect the other way counts as inactive or inconclusive. Potency means the concentration at half of the fitted maximal effect.
SMILES,HepG2 tox,ATXN2 expr inh,TGFb inhibitor,12-LOX inh,ATXN viability
COc1ccc(C2C(C#N)=C(N)Oc3cc(O)ccc32)cc1 (configuration not stated),-22%,4%,6%,?,i
CCCn1nc(C(=O)OCCOc2c(Cl)cccc2Cl)c2ccccc2c1=O,/,/,/,1%,/
COc1ccc(-c2noc(CC3CCN(C(=O)c4ccccc4OC)CC3)n2)cc1,/,/,/,38%,/
O=C(COC(=O)C1CC2CCCC(C1)C2=O)Nc1ccc(C(F)(F)F)cc1[N+](=O)[O-] (configuration not stated),/,/,/,-1%,/
CNC(=O)NC(=O)CN(C)c1ccc(I)cc1,/,/,/,-19%,/
O=C(Nc1ccc(F)cc1F)c1cc(-c2ccc[nH]2)n[nH]1,/,/,/,11µM*,/
Cc1c(-n2nnnc2SCC2CCCCC2)c(=O)n(-c2ccccc2)n1C,/,/,/,21%,/
O=C(CCCC(=O)OCC(=O)c1cccc([N+](=O)[O-])c1)Nc1cc(C(F)(F)F)ccc1Cl,/,/,/,-20%,/
CCNC(=O)N1CCN(CCCC(c2ccc(F)cc2)c2ccc(F)cc2)CC1,-33%,?,-11%,35µM*,?
Cc1ccc(SCc2nc3scc(C)n3c2Br)cc1,/,/,/,-12%,/
Clc1cc(Br)ccc1OCCCNCc1ccccc1,13µM*,-18%,11µM*,?,i
COc1cccc(-c2ccnc(-c3nnc(C)n3Cc3ccccc3)c2)c1,/,/,/,2%[176 µM],/
COC(=O)c1cc(NC(=S)NCc2ccc(Cl)cc2)cc(C(=O)OC)c1,-21%,4%,?,45µM*,i
CCC(C)NCc1ccc(C)cc1 (configuration not stated),/,/,/,10%,/
CC(NC(=O)c1cccs1)c1ccc2c(c1)NC(=O)CO2 (configuration not stated),/,/,/,1%,/
CC(C)NC(=S)N/N=C/c1ccc(C(C)(C)C)cc1,-4%,-5%,?,32µM*,i
Cc1ccc(CN2CCc3oc(C)c(C(=O)NC4CCCC4)c3C2)cc1,/,/,/,25µM*,/
O=C(/C=C/c1cccs1)Nc1ccc(N2CCOCC2)c(S(=O)(=O)Nc2ccccc2Cl)c1,-22%,4%,?,-22%,?
N#Cc1c(C#N)c(SSc2c(C#N)c(C#N)c(N)n2-c2ccccc2)n(-c2ccccc2)c1N,8%,?,2%,0.35µM*,?
Cc1cc(Nc2nnnn2-c2ccccc2)n(-c2ccc(Cl)cc2)n1,2.8µM*,-10%,13µM*,5%,i
Clc1ccc(C2C=C(c3ccccc3)Nc3nnnn32)c(Cl)c1 (configuration not stated),/,/,/,18µM*,/
CCC(=O)OCCNc1cc(Sc2nccn2C)c2nonc2c1[N+](=O)[O-],-124%,?,11µM*,?,/
CC(C)S(=O)(=O)C1=NSC2=NC(=O)/C(=C\c3ccc(-c4ccccc4)o3)C(=N)N21,-12%,2%,1%,25µM*,i
CC(=O)c1c(C)[nH]c(C(=O)Cn2cnc3c2c(=O)n(C)c(=O)n3C)c1C,/,/,/,-4%,/
Cc1ccc(Nc2nc(-c3ccc(C)cc3C)cs2)cc1,/,/,/,6.3µM*,/
SMILES,HepG2 tox,ATXN2 expr inh,TGFb inhibitor,12-LOX inh,ATXN viability
Cc1ccsc1-c1nc(-c2ccc3c(c2)OCCCO3)cs1,/,/,/,-32%,/
Cc1ccccc1C(=O)Nc1ccc2c(c1)nc(CN1CCC(C)CC1)n2C,/,/,/,6%,/
CCOC(=O)C1=C(c2ccccc2)N=c2s/c(=C\c3ccc(O)cc3)c(=O)n2C1c1cccs1 (configuration not stated),-89%,28µM*,?,-8%[57.4 µM],?
CCN(CC)CCOC(=O)c1ccc(NC(=O)c2cc3c(s2)-c2ccccc2OC3)cc1,10µM*,?,11µM*,?,i
CCOc1ccc(C2C(C(=O)c3ccc(C)o3)=C(O)C(=O)N2Cc2cccnc2)cc1OC (configuration not stated),/,/,/,-24%,/
O=C(O)c1cccc(Nc2ccc([N+](=O)[O-])c3nonc23)c1,6%,5%,3%,6%,16µM*
N#Cc1cccc(-c2nccc(-n3ccnc3)n2)c1,/,/,/,25µM*,/
CCN1CCc2c(sc(-n3cccc3)c2C(C)NC(=O)Nc2ccc(C(=O)OC)cc2)C1 (configuration not stated),-30%,/,10µM*,-60%,/
COC(=O)c1cnn(-c2ccc(C(=O)Nc3cccc(Cl)c3C)cc2)c1N,/,/,/,0%,/
O=C(O)c1ccc(NC2=C(n3nnc4ccccc43)C(=O)c3ccccc3C2=O)cc1,27%,-4%,3%,-18%,i
Cc1ccc(C)c(C(=O)C(C)Oc2ccc(C#N)cc2)c1 (configuration not stated),/,/,/,-29%,/
O=C(NCC1CCN(Cc2ccc(Cl)cc2)CC1)C1CCCN(c2ncnc3c2nc2n3CCCCC2)C1 (configuration not stated),-21%,/,-23%,?,?
Cc1cc(NC(=O)C2CCCN(S(=O)(=O)c3ccc(Br)s3)C2)ccc1Br (configuration not stated),-17%,8%,?,?,i
O=C(CNC(=O)c1ccccc1F)N/N=C/c1cc(Br)ccc1OC(=O)/C=C/c1ccco1,-17%,?,-27%,-20%,i
O=C1/C(=C/c2ccccc2)CCC1C1CCCC1 (configuration not stated),5%,19%,20%,5%,i
O=S(=O)(Nc1ccc(-c2csc(-c3ccccc3)n2)cc1)c1ccccc1,14µM*,-38%,?,-9%,?
O=C(c1ccccc1)N1CCSc2sccc2C1=O,-8%,4.7µM*,-9%,-1%,i
O=C(NCc1ccc2c(c1)OCO2)c1nc(S(=O)(=O)Cc2ccccc2F)ncc1Cl,16µM*,/,11µM*,-14%,/
